CBX7 inh = blocks human CBX7 binding to H3K27me3 peptide; AID 1224903; AlphaScreen His6-CBX7 / biotin-H3K27me3 peptide binding; hits give low values; O95931; hit rate 1.1% among 66,000; normalised signal (fraction of DMSO) (no concentration beside the values); in the data active = normalised signal below about 0.5
Target sequence (O95931 whole entry, looked up): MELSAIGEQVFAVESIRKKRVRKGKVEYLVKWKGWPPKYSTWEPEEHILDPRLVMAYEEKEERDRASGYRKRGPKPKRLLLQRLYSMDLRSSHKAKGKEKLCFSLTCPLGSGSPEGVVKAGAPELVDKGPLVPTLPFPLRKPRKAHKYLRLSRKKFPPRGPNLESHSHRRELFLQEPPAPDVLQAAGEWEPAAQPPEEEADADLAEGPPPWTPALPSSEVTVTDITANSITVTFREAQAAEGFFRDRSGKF
* = called active by the depositor; ! = not active in a repeat. The full list was thinned out, with hits kept by preference.

SMILES	CBX7 inh
Cc1ccc2nc(-c3ccccc3Cl)c(Nc3ccc(Cl)cc3)n2c1	1.1
Cc1ccc(CCNC(=O)C2CCC(CNS(=O)(=O)c3cccc4cccnc34)CC2)cc1 (centres undefined)	0.99
c1ccc(-c2nc(-c3c[nH]c4ccccc34)[nH]c2-c2ccccc2)cc1	0.8
Cc1ccccc1NC(=O)c1ccc(S(=O)(=O)N2CCCCC2)cc1	0.96
COC(=O)c1ccc(N2C(=O)CC(NCCN3CCOCC3)C2=O)cc1 (centres undefined)	0.92
CC(C)(c1ccccc1)c1ccc(OCCN2CCOCC2)cc1	0.3*
COC(=O)c1c[nH]n2c(NC3CCCC3)c(-c3cccc(C)c3)nc12	0.67
COc1ccc(Cl)cc1C(=O)Nc1cccc(-c2nc3ccc(C)cc3o2)c1C	1
O=C(CN1C(=O)CSc2ccccc21)NCCN1CCOCC1	0.48*
O=C(NC1CCCCC1)C(c1ccc(Cl)cc1)N1CCc2ccccc21 (centres undefined)	0.96
COc1ccc(-n2cnc3cc(NCc4ccccc4OC)ccc32)cc1	0.31*
CCCCOc1ccc(-c2nc3ncccn3c2NC2CCCC2)cc1	0.91
O=C(c1ccc(C#Cc2ccccc2)o1)N1CCN(c2ccccn2)CC1	0.45*
COc1ccc(N2CCN(C(c3cccs3)C(C)NS(=O)(=O)c3ccc(C)cc3)CC2)cc1 (centres undefined)	0.52
O=C(Nc1nnc(COc2ccc(Cl)cc2)s1)c1ccc(F)cc1	1
Cc1cccc(-n2c(CCC(=O)O)ccc2-c2cccs2)c1	1
CCC(=C(c1ccc(OC)cc1)c1ccc(OC)cc1)c1cn(CC(O)CN2CCN(C)CC2)c2ccccc12 (centres undefined)	0.35*
Cn1cnc(S(=O)(=O)NCc2ccccc2)c1	1
Cc1ccc(-c2nc(-c3ccc(F)cc3)[nH]c2-c2ccccc2)cc1C	0.96
CCc1ccc(NC(=O)c2cn(CC)c(=O)c3cc(OC)c(OC)cc23)cc1	0.9
CCCCCn1c(=N)n(CCOc2ccccc2)c2ccccc21	1
CCOC(=O)c1cnc2ccc(OCC)cc2c1N1CCN(c2ccccn2)CC1	0.58
CCOC(=O)C1CCN(c2c(N3CCN(c4ccc(F)cc4)CC3)c(=O)c2=O)CC1	1
Cc1oc(-c2ccc(Cl)cc2)nc1CN1CCC(C(=O)NCCN2CCCCC2C)CC1 (centres undefined)	1
O=C1CC(N2CCN(Cc3ccc4c(c3)OCO4)CC2)C(=O)N1CC(c1ccccc1)c1ccccc1 (centres undefined)	1.3
SMILES	CBX7 inh
Cc1ccccc1Nc1nc(-c2c(C)nc3sccn23)cs1	0.4*!
CCN1CCCc2cc(CN(CCN3CCOCC3)C(=O)Nc3ccc(C)c(C)c3)ccc21	0.22*
Cc1nc2ccc(C(=O)NCCCN(C)C)cc2nc1C	0.98
O=C(O)CCNc1ncnc2ccccc12	1
Cc1ccc2nc3c(c(N)c2c1)CCN3c1ccccc1	1.1
CC(=O)Nc1ccc(N2C(=O)CC(NCCN3CCOCC3)C2=O)cc1 (centres undefined)	0.94
Cc1cccc(CN2C(=O)CSc3ccc(C(=O)NCCC4=CCCCC4)cc32)c1	1
Cc1nc2cc(-c3ccc(Cl)cc3)nn2c(C)c1CCC(=O)NCCN1CCCC1	1.5
Cc1[nH]nc2c1C(c1ccccc1)NC2=O (centres undefined)	0.99
COc1ccccc1-c1cc2nc(C)c(CCC(=O)N3CCOCC3)c(C)n2n1	1.1
COc1ccc(C(=O)c2cn(Cc3ccc(Cl)cc3)c3ccccc3c2=O)cc1	0.62
COCc1nnc(NC(=O)c2ccc(S(=O)(=O)N(C)C3CCCCC3)cc2)o1	0.16*
CCc1nnc(NC(=O)c2ccc(S(=O)(=O)N3CCCCC3C)cc2)o1 (centres undefined)	0.78
CC1CC(C)CN(S(=O)(=O)c2ccc(C(=O)Nc3nnc(-c4ccc(Cl)s4)o3)cc2)C1 (centres undefined)	0.4*
COc1ccc(-c2n[nH]c(C)c2-c2ccc(F)cc2)c(O)c1	0.74
CCN(CC)CCCNC(=O)c1ccc2nc(N3CCC(C)CC3)sc2c1	0.99
COc1ccc(NC(=O)Cc2ccc(NC3=NC4CS(=O)(=O)CC4S3)cc2)c(OC)c1 (centres undefined)	1.1
Oc1ccc(-c2nc(-c3ccccc3)c(-c3ccc(Br)cc3)[nH]2)cc1	0.46*
CC(=O)N1CCc2cc(S(=O)(=O)NC(C(=O)Nc3cc(C)cc(C)c3)C(C)C)ccc21 (centres undefined)	1.1
COC(=O)c1c[nH]n2c(NC3CCCCC3)c(-c3ccc(C)cc3)nc12	0.82
CC1CCN(S(=O)(=O)c2ccc3c(c2)N(CC(=O)NCCN2CCCC2)C(=O)CO3)CC1	0.97
CCN(Cc1ccccc1)S(=O)(=O)c1ccc(C(=O)Nc2nnc(-c3cccc(OC)c3)o2)cc1	0.96
CCC(C)NC(=O)c1cc(-c2ccc(OC)c(OC)c2)on1 (centres undefined)	1.3
COC(=O)c1ccc(OCC(O)Cn2cnc3cc(C)c(C)cc32)cc1 (centres undefined)	0.87
CN(C)S(=O)(=O)c1ccc(C(=O)Nc2c(C(N)=O)oc3ccccc23)cc1	1.1
SMILES	CBX7 inh
COc1ccccc1CNC(=O)C1CCN(S(=O)(=O)c2cccs2)CC1	0.99
Cc1noc(C)c1S(=O)(=O)NCC(=O)NCc1ccccc1	1
Cc1ccc(C)c(NC(=O)Nc2ccc3c(c2)N(C)C(=O)CS3)c1	0.98
O=C(NC1CC1)c1ccc2c(c1)N(Cc1cccc(Cl)c1)C(=O)c1ccccc1S2(=O)=O	0.92
COCCN(CCOC)S(=O)(=O)c1ccc(C(=O)Nc2nnc(-c3ccccc3Cl)o2)cc1	0.27*
Cc1ccnc(N2C(=O)c3ccccc3C2Nc2ccccc2C(F)(F)F)c1 (centres undefined)	1
COC(=O)CNc1c(-c2c[nH]c3ccccc23)nc2ccc(Br)cn12	0.8
Cc1ccc2cc(CCNC(=O)COc3ccc(Cl)cc3)c(=O)[nH]c2c1	0.94
N#Cc1nc(COc2cccc(Cl)c2)oc1N1CCCCC1	0.5
COc1ccc(-n2c(-c3ccc(C)cc3)cc3c2CC(C)(C)CC3=O)c(OC)c1	0.27*
CCC(=C(c1ccc(OC)cc1)c1ccc(OC)cc1)c1cn(CCN(C)C)c2ccccc12	0.32*
CC1CCN(S(=O)(=O)c2ccc3nc(-c4ccncc4)cc(C(=O)N4CCN(C)CC4)c3c2)CC1	1.1
O=C(Nc1ccc2nc3n(c(=O)c2c1)CCCCC3)c1cnccn1	0.91
CCc1ccccc1NC(=O)CCCN1C(=O)c2cccnc2C1=O	0.68
CCOc1ccc(N2CCc3c2nc2ccc(Br)cc2c3N)cc1	0.21*
COc1ccc(CN2C(=O)c3cccnc3C2Nc2ccc(C)cc2)cc1 (centres undefined)	0.5
N#Cc1nc(COc2ccccc2Cl)oc1N1CCCCC1	0.75
CCOC(=O)N1CCc2c(sc(NCc3ccncc3)c2C(=O)Nc2cc(OC)ccc2OC)C1	0.72
COc1ccc(OCCCCCCc2c(C)n[nH]c2C)cc1	0.43*
CCOc1cc(-c2nc(-c3ccccc3)c(-c3ccc(Br)cc3)[nH]2)ccc1O	0.62
Cc1ccc2c(c1)C(c1ccc(F)cc1)N(C(=O)c1cccc(F)c1)CC(=O)N2 (centres undefined)	0.78
COc1ccc(-c2csc(NC(=O)c3cccc(Oc4ccccc4)c3)n2)c(OC)c1	0.91
COc1ccc(NC(=O)c2c(NCc3cccnc3)sc3c2CCC(C)C3)c(OC)c1 (centres undefined)	0.46*
CCC1CCCCN1S(=O)(=O)c1ccc(C(=O)Nc2nnc(-c3ccc(OC)cc3)o2)cc1 (centres undefined)	0.79
CC1=Nn2c(nc(-c3ccccc3)c2-c2ccccc2)NC(=O)C1	0.89
Cc1ccc(-c2noc(CCC(=O)NCc3ccc(F)cc3)n2)cc1	0.95
COCc1nnc(NC(=O)c2ccc(S(=O)(=O)N(C)Cc3ccccc3)cc2)o1	0.88
CC(C)Cc1ccc(-c2csc(Nc3ccc(Oc4ccccc4)cc3)n2)cc1	0.49*
Cc1ccc(N2C(=O)CC(N3CCN(C/C=C/c4ccccc4)CC3)C2=O)cc1Cl (centres undefined)	1
Cc1ccc(-c2nc3ncccn3c2NC2CCCC2)cc1	1

Compound activity as filed in PubChem BioAssay.
